BAZ2B block – inhibitors of human BAZ2B bromodomain. Q9UIF8. AlphaScreen BAZ2B-H3K14Ac peptide displacement. Potency, µM (doses to about 114 µM), inactives show top-dose activity change, negative = inhibition, hits mostly inhibitors. 4.4% of 360,000 active. AID 504333; note: % is set by controls: 0 for no effect and ±100 for the full control effect; nearly all actives have a fitted effect of over 60% in size
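AlphaScreen displacement: compounds (up to 110uM) incubated 30 min at room temperature with a preformed 50 nM BAZ2B/50 nM biotinylated H3K14Ac peptide complex in PBS pH 7.4 with Tween-20. Donor and acceptor beads at 10 ug/mL final added, 20 min light-protected before reading.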
G9a inh – inhibitors of human histone lysine methyltransferase G9a. 8.8% of 350,000 active. Potency, µM (titrated, usually from 102 µM), for inactives: top-dose activity, negative = inhibition, actives largely listed as inhibitors. G9a H3K9 monomethylation, AlphaScreen, 2 h. Q96KQ7. AID 504332; note: % is set by controls: 0 for no effect and ±100 for the full control effect; nearly all actives have a fitted effect of over 75% in size
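Enzyme 20 nM + cpd, 15 min RT; add b-H3K9 pep 500 nM / SAM 20 uM; 2 h RT; anti-H3K9me1 Ab 0.5 ug/mL + SA donor / anti-rabbit acceptor beads 20 ug/mL each, 10 min; AlphaScreen read.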
L3MBTL1 block – inhibitors of human L3MBTL1. 0.66% of 230,000 active. Potency, µM (top dose mostly 57.1 µM), for the others: at the highest dose activity, negative = inhibition, actives largely listed as inhibitors. AlphaScreen L3MBTL1–H3K9me1 peptide binding. AID 485360; note: % is set by controls: 0 for no effect and ±100 for the full control effect; nearly all actives have a fitted effect of over 60% in size
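L3MBTL1 (50 nM) pre-complexed 30 min with biotinylated H3(1-15)K9me1 peptide (75 nM), then compounds added for 30 min at room temperature; AlphaScreen streptavidin donor/nickel chelate acceptor beads (10 ug/mL final) read after 30 min dark incubation.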
JMJD2A Tudor inh – inhibitors of human JMJD2A Tudor domain | 4.4% of 390,000 active | AID 504339 | Potency, µM (top dose mostly 114 µM), for the others: top-dose activity change, negative = inhibition, hits mostly inhibitors | O75164 | AlphaScreen JMJD2A-Tudor / H3K4me3 peptide binding; note: % is set by controls: 0 for no effect and ±100 for the full control effect; nearly all actives have a fitted effect of over 50% in size
HP1b binding inh – inhibitors of HP1-beta chromodomain binding to methylated histone tails. 0.56% of 390,000 active. AlphaScreen HP1-beta / biotin-H3K9me3 peptide binding. Potency, µM (highest dose often 114 µM), inactives show at the top dose activity change, negative = inhibition, hits mostly inhibitors; note: nearly all actives have a fitted effect of over 70% in size
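HP1-beta protein (50 nM final) preincubated 30 min at room temperature with biotinylated H3(1-18)K9me3 peptide (50 nM) in PBS pH 7.4, 0.01% Tween-20, then compound added for 30 min. AlphaScreen streptavidin donor/nickel chelate acceptor beads (10 ug/mL final), 30 min dark, luminescence read.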
* marks the source's active call; other numbers are inactive results; ? = inconclusive; . = no result given; ! = not confirmed by another sample; [ ] = dose if it differs, or a comment. Shown are actives, neighbours in structure and some others; about 11% of the full set was active somewhere. Calls come from the whole dose curve; as a rule, active = well fitted inhibition curve with a large enough effect; inconclusive = small, poorly fitted or top-dose-only effect; inactive = no such curve, though single readings can be large or run the other way. Potency is the fitted concentration of half-maximal effect.

SMILES	BAZ2B block	G9a inh	L3MBTL1 block	JMJD2A Tudor inh	HP1b binding inh
Nc1nnc(SCC(=O)N2CCN(c3ccccc3)CC2)s1	1.9%	50.1µM*	-4.1%	-5.0%	41.7%
Cn1nc(-c2ccccc2F)c2cc(C(=O)N3CCN(c4ccccc4F)CC3)sc21	.	-6.2%[59 µM]	.	-18.7%	34.8%
CCN(CC)C(=O)[C@H]1C[C@H](CC(=O)NCCCn2ccnc2)C(=O)N2CCc3c([nH]c4cc(-c5ccco5)ccc34)[C@]12C	.	.	-18.1%	?	-7.6%
Cc1ccc(NC(=O)c2ccc(-c3cccc(Cl)c3C)o2)cc1	-23.6%	-1.3%[59 µM]	.	20.3%	45.1%
Cc1ccc(C(=O)Nn2cnnc2)cc1Cl	-5.1%	1.3%[59 µM]	0.3%	4.1%	-4.8%
O=C(Oc1cccc2cccnc12)c1ccccc1	.	42.7%[59 µM]	.	.	.
COc1ccc(-c2nc3cnc(N(C)C)nc3n(CCC#N)c2=O)cc1	.	18.2%[0.501 µM]	.	.	.
CC1CCCN(S(=O)(=O)c2ccc3[nH]c4c(c3c2)CCCC4)C1 (stereo unspecified)	25.1µM*	.	.	?	?
CCC1=Nc2cc(C(=O)NC3CCCC3)ccc2Sc2ccc(Br)cc21	-29.6%	-5.2%[59 µM]	.	-23.3%	5.8%
Cc1[nH]n(-c2ccccc2)c(=O)c1C=Nc1cccc2cccnc12	-38.1%	?	-8.6%	?	-12.0%
Cc1cc(C(=O)N2CCCC(Nc3ccc(C(C)C)cc3)C2)nn1C (stereo unspecified)	-33.7%	?	.	-21.6%	0.9%
O=C(CCCCC(=O)NN=Cc1ccccc1O)NN=Cc1ccccc1O	.	.	.	-15.2%	50.4%
CCCOc1ccccc1-c1nc2n[nH]nc2c(=O)[nH]1	.	14.1µM*!	.	-0.7%	40.9%
Cc1ccc(C2C=C(c3ccc(F)cc3)Nc3nc(CCCO)nn32)cc1 (stereo unspecified)	-3.6%	-41.0%[59 µM]	.	-19.7%	42.5%
CN(C)CCN(C(=O)c1ccco1)c1nc2cc3c(cc2s1)OCCO3	-24.3%	.	.	-9.9%	24.7%
COc1cc(CN(C(=O)c2cccc(C)c2)c2ccccn2)cc(OC)c1OC	-8.6%	3.1%[59 µM]	.	5.0%	60.1%
O=C(Nc1nnc(-c2ccncc2)o1)c1ccc2ccccc2c1	79.4µM*	6.0%	.	-22.1%	37.9%
CC(C)(C)C(=O)[C@@H]1[C@@H]2C(=O)N(C3CCCCC3)C(=O)[C@@H]2[C@H]2c3ccccc3C=CN12	-15.1%	10µM*	.	?	46.0%
Cc1ccc2nc(N(CCCN(C)C)C(=O)c3ccc(S(=O)(=O)N4CCOCC4)cc3)sc2c1	-11.3%	-2.0%	.	-14.2%	12.5%
COC(=O)c1sc2cccc(F)c2c1S(=O)(=O)N1CCN(c2ccc(F)cc2)CC1	-31.8%	?	.	-30.0%	-5.2%
COC(=O)c1ccc(C(=O)N2CCCC(Nc3ccc(C(C)C)cc3)C2)cc1 (stereo unspecified)	?	79.4µM*	.	?	11.9%
COc1ccc(N/C(=C(/C(Cl)=C(Cl)Cl)[N+](=O)[O-])n2nnc3ccccc32)cc1	50.1µM*	11.2µM*	.	.	.
Cn1c(-c2sc3ccccc3c2Cl)n[nH]c1=S	-11.7%	?	.	22.4µM*	-27.5%
CCOc1ccc(CC(=O)Nc2nnc3n2CCS3)cc1	11.2%	29.0%[59 µM]	.	56.2µM*	-1.7%[57 µM]
c1cncc(-c2nc(-c3ccc4c(c3)OCO4)cs2)c1	-7.7%	16.3%[59 µM]	0.8%	-27.9%	20.2%
SMILES	BAZ2B block	G9a inh	L3MBTL1 block	JMJD2A Tudor inh	HP1b binding inh
CCCCNc1cc(NC(C)=O)cc2cc(OC)c(OC)cc12	-35.8%	44.7µM*	-9.4%	?	-15.1%
COc1ccc(N2CCN(c3nc4c(c(=O)n(C)c(=O)n4C)n3Cc3ccccc3)CC2)cc1	44.7µM*	-49.4%[12.7 µM]	.	56.2µM*	?
CC1CCc2c(sc(NC(=O)c3cc(-c4ccc(F)cc4)on3)c2C(N)=O)C1 (stereo unspecified)	1.8%	-4.0%[59 µM]	.	-6.8%	12.6%
CCCCCNC(=O)c1ccc(NS(=O)(=O)c2ccc3[nH]c(=O)[nH]c3c2)cc1	-27.7%	31.6µM*	.	?	7.4%
Cc1ccc2c(=O)c(C(=O)c3ccc(F)cc3)cn(CC(=O)NCc3ccccc3Cl)c2n1	10.6%[57.1 µM]	-9.4%[59 µM]	.	-11.3%	55.3%
CC(=O)Nc1ccc(NC(=O)CCC(=O)c2ccc(C)cc2)cc1	2.7%	7.8%[59 µM]	.	-2.2%	51.6%
NC(=S)N/N=C/c1ccccc1[N+](=O)[O-]	-10.1%	.	0.8%	-12.1%	?
O=C(O)c1ccc(Br)cn1	22.4µM*	22.4µM*	.	5.62µM*	5.1%
CNc1ccc(C=C2C=Cc3ccccc32)cc1	.	.	.	28.2µM*	39.8µM*
COc1ccc(OC)c(NC(=O)N2CCC(CN3CCCCC3)CC2)c1	2.2%	-25.9%[59 µM]	.	-11.2%	37.4%
CCOC(=O)c1c(C)n(CC(O)c2ccccc2)c2ccc(O)cc12 (stereo unspecified)	?	56.2µM*	-9.3%	-25.2%	17.4%
CC(C)C(C(=O)Nc1sc2c(c1C#N)CCCCC2)N1C(=O)c2ccccc2C1=O (stereo unspecified)	50.1µM*	?	-5.1%	-28.3%	11.4%
COCCN=C1NN=C(c2ccc(C)c([N+](=O)[O-])c2)CS1	-29.4%	10µM*	-6.1%	?	12.1%
COc1ccc(-c2nc(-c3cccc(C)c3)nc(Cl)c2C#N)cc1	-35.4%	50.1µM*	10.7%	.	.
Cc1cc(S(=O)(=O)C(CNC(=O)COc2ccc(Cl)cc2)c2cccs2)ccc1F (stereo unspecified)	-4.7%	32.2%[59 µM]	.	-15.9%	39.4%
COC(=O)C1CCN(C(=O)COC(=O)c2ccc(OC)c(S(=O)(=O)N3CCCc4ccccc43)c2)CC1	4.8%	79.4µM*	-10.7%	-18.1%	12.7%
CC(Oc1ccccc1F)C(=O)NNC(=O)c1ccc(F)c(S(=O)(=O)N2CCOCC2)c1 (stereo unspecified)	-3.5%	-8.0%[0.501 µM]	.	-5.6%	18.3%
O=C(OCc1ccccc1)c1ccc(NCc2cc(O)ccc2O)cc1	.	.	.	25.1µM*	?
CSc1ccc(/C=N/N2CCN(Cc3ccccc3)CC2)cc1	12.6µM*	.	-12.6%	44.7µM*	44.7µM*
O=C(Nc1ccc(F)c(F)c1)C1CCCN1S(=O)(=O)c1cccc2nsnc12 (stereo unspecified)	-22.1%	2.8%[59 µM]	.	-8.8%	17.4%
N#CC1=C(S)N(c2ccccc2)C(c2ccco2)NC1=O (stereo unspecified)	?	28.2µM*	?	-0.7%	44.7%
Cc1cc(Cl)cc(C)c1OCCOCCNCc1ccccc1	?	.	-0.9%	22.4µM*	-3.8%
